From PubChem
Pf growth 48h = Primary qHTS for delayed death inhibitors of the malarial parasite plastid, 48 hour incubation; P. falciparum luciferase growth in erythrocytes, 48 h; Potency, µM (top dose mostly 28.7 µM), most hits filed as inhibitors; 5.9% of 310,000 active; AID 504832, 2011
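Read-out is firefly luciferase luminescence from an integrated reporter in P. falciparum, so falling signal marks reduced parasite growth. Infected erythrocytes were at 2% hematocrit and 0.1% parasitemia (final) in Albumax-supplemented RPMI 1640.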
Shiga inhibitor = A qHTS for Small Molecule Inhibitors of Shiga Toxin; AID 2315, 2010; 9.2% of 290,000 active; inhibition, % at 38.7 µM; Vero cells, Shiga toxin protein synthesis inhibition reporter; in the data active = inhibition mostly above about 28%, no sharp cut-off; inactive = mostly below about 43%
HCV inh = qHTS Assay for Inhibitors of Hepatitis C Virus (HCV); Huh7.5.1 HCVcc-Cre infection, luciferase reporter, 44 h; Potency, µM (series often up to 41.8 µM), most hits filed as inhibitors; 3.4% of 340,000 active; AID 651820, 2012
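Compounds are dispensed onto cells plated 4 h earlier at 1,000 per well, with HCVcc-Cre virus (about 0.5 moi) added next. Following 44 h of culture, luminescent signal is measured for 15 sec after 15 min with substrate at room temperature.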
HCMV inh = qHTS Assay for inhibitors of the human cytomegalovirus (HCMV). activity change, negative = inhibition, % at 57.5 µM. AID 1259415, 2018. HFF cells, HCMV-luciferase reporter, 72 h; hits give low values. 4.5% of 410,000 active; in the data active = activity change below about -60%; inconclusive = no clear call, values can overlap the other calls; inactive = above about -39%
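Compounds were evaluated in HFFs infected with an HCMV luciferase reporter virus (MOI 1 PFU/cell). Luciferase in lysates collected 72 h post infection served as the replication measure.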
Cycloheximide cs = Cycloheximide Counterscreen for Small Molecule Inhibitors of Shiga Toxin. cell reporter, cycloheximide protein synthesis inhibition counterscreen. max response, %. 12% of 300,000 active; in the data active = max response mostly above about 13%, no sharp cut-off; inactive = mostly below about 14%; also: read at 38.3 µM for the half of the compounds with a filed dose
Pf growth 96h = Primary qHTS for delayed death inhibitors of the malarial parasite plastid, 96 hour incubation. Potency, µM (top dose mostly 28.7 µM), usual class: inhibitors. 6.9% of 320,000 active. AID 504834, 2011. P. falciparum luciferase reporter growth, 96 h
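Luminescence readout: decreased luciferase signal marks inhibited growth of reporter-expressing P. falciparum in infected red cells (2% hematocrit, 0.05% parasitemia final), exposed to compound two generations (96 h, 37 C, 5% CO2).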
Numbers stand for hits; [ ] = dose if it differs, or a comment. Sampled rows, rich in hits. Any-hit rate of the full collection: about 21%. Unless noted, calls follow the shape of the dose curve; as a rule, active = well fitted inhibition curve with a large enough effect; inconclusive = small, poorly fitted or top-dose-only effect, or another doubt; inactive = no such curve, though single readings can be large or run the other way.

How did O=[N+]([O-])c1cc(/C=N/OCc2c(Cl)cccc2Cl)ccc1N1CCOCC1 do in these assays?
Pf growth 48h: inconclusive; Shiga inhibitor: inactive; HCV inh: inconclusive; HCMV inh: inactive; Cycloheximide cs: 19; Pf growth 96h: inconclusive

How did CCOC(=O)C(Cc1ccccc1)c1ccnc2nc(N)nn12 (stereo unspecified) do in these assays?
Pf growth 48h: inactive; Shiga inhibitor: inactive; HCV inh: inactive; HCMV inh: inactive; Cycloheximide cs: inactive; Pf growth 96h: inactive[5.75 µM]

What do the screens show for `O=C1c2ccc(-c3ccc(Cl)c(C(F)(F)F)c3)cc2S(=O)(=O)c2cccc(C(=O)N3CCN(c4ccc(Cl)cn4)CC3)c21`?
HCV inh: inactive; HCMV inh: inactive

Results for CC1(C)CC(NC(=O)c2cc(COc3cccc(C(F)(F)F)c3)on2)CCO1 (stereo unspecified) ?
Pf growth 48h: inactive; Shiga inhibitor: 48.1; HCV inh: inconclusive; HCMV inh: inactive; Cycloheximide cs: 29.1; Pf growth 96h: inconclusive

How did COc1ccc(C(=O)O)cc1S(=O)(=O)Nc1cc(C(F)(F)F)ccc1N1CCCCC1 do in these assays?
HCMV inh: inactive

What do the screens show for `CN(C(=O)c1ccc(NC(=O)c2ccco2)cc1)c1ccccc1`?
Pf growth 48h: inactive; Shiga inhibitor: 77; HCV inh: inactive; HCMV inh: inactive; Cycloheximide cs: 35; Pf growth 96h: inactive

Results for CCCCCCCNC(=O)C1(CC2CC(c3ccccc3)=NO2)CCN(C(=O)OC(C)(C)C)CC1 (stereo unspecified) ?
Pf growth 48h: 2.9µM; HCV inh: inactive; HCMV inh: inactive; Pf growth 96h: 6.6µM

How did Cc1noc(C)c1COC(=O)CCCc1nc2ccccc2s1 do in these assays?
Pf growth 48h: inactive; Shiga inhibitor: inactive; HCV inh: inactive; HCMV inh: inactive; Cycloheximide cs: inactive; Pf growth 96h: 5.2µM

How did N#Cc1ccc(C(=O)NCC2CCCCC2)cc1 do in these assays?
Pf growth 48h: inactive; Shiga inhibitor: 51; HCV inh: inactive; HCMV inh: inactive; Cycloheximide cs: 11; Pf growth 96h: inactive

What do the screens show for `Cc1cccc(C)c1NC(=O)c1ccc(-c2cc(F)ccc2F)o1`?
HCMV inh: inactive

Results for Cn1c(=O)c2cc(C(=O)NC3CCCCCC3)sc2c2ccccc21 ?
HCMV inh: -81

What do the screens show for `CSc1cc(/C=N/O)c(SC)s1`?
Pf growth 48h: inactive; Shiga inhibitor: inactive; HCV inh: 10µM; HCMV inh: inactive; Cycloheximide cs: inactive; Pf growth 96h: inactive

What do the screens show for `O=C(Nc1ccccc1C(=O)N/N=C/c1ccc(O)cc1)c1ccccc1`?
Pf growth 48h: inactive; Shiga inhibitor: inactive; HCV inh: inactive; HCMV inh: inactive; Cycloheximide cs: 29; Pf growth 96h: inactive

What do the screens show for `COc1cccc(OCc2cc(C(=O)NC3CCOCC3)no2)c1`?
Pf growth 48h: inactive; Shiga inhibitor: 81.8; HCV inh: inactive; HCMV inh: inactive; Cycloheximide cs: 45.9; Pf growth 96h: inactive

Results for CC(C(=O)NC(C)(C)C)N1C(=O)c2cccc3cccc(c23)C1=O (stereo unspecified) ?
Pf growth 48h: inactive; Shiga inhibitor: inactive; HCV inh: inactive; HCMV inh: inactive; Cycloheximide cs: inactive; Pf growth 96h: inactive

Results for CC(C)CC(=O)Nc1ccc(-c2cn3cccnc3n2)cc1 ?
Pf growth 48h: inactive; Shiga inhibitor: 87.9; HCV inh: inactive; HCMV inh: inconclusive; Cycloheximide cs: 29.0; Pf growth 96h: inactive

What do the screens show for `COc1ccc(N2CCN(C(=O)CCCSc3nc4ccccc4[nH]3)CC2)cc1`?
Shiga inhibitor: inactive; HCV inh: inconclusive; HCMV inh: inactive; Cycloheximide cs: inactive; Pf growth 96h: 9.3µM

Results for O=C(NCCNc1ccc2ccccc2c1)c1cccn2c(=O)c3sccc3nc12 ?
Pf growth 48h: inconclusive; Shiga inhibitor: inactive; Cycloheximide cs: inactive; Pf growth 96h: 1.9µM

Results for CC1=CC(O)(c2ccccn2)P(=O)(c2ccccc2)C=C1C (stereo unspecified) ?
HCMV inh: inactive

What do the screens show for `O=C(N/N=C/c1c[nH]c2ccccc12)c1ccc(Br)cc1`?
Pf growth 48h: inactive; Shiga inhibitor: 54.3; HCV inh: inactive; HCMV inh: inactive; Cycloheximide cs: 31.7; Pf growth 96h: inconclusive

What do the screens show for `Cc1ccc(NC(=O)c2c(C)nc3sc(C(=O)Nc4ccc(F)cc4)c(N)c3c2-c2ccc(Cl)cc2)c(C)c1`?
HCMV inh: inactive

How did CCOC(=O)c1c(CSc2ccc(C)cc2)n(C)c2cc(Br)c(O)c(CN(C)C)c12 do in these assays?
Pf growth 48h: 4.15µM; Shiga inhibitor: inactive; HCV inh: inconclusive; HCMV inh: -62.7; Cycloheximide cs: inactive; Pf growth 96h: inactive

Results for COc1cccc(-c2cnc(C(O)c3cc(F)cc(Cl)c3)[nH]2)c1 (stereo unspecified) ?
HCMV inh: inactive

What do the screens show for `Cc1ccc(NC(=O)c2snc3ccc(Cl)cc23)cc1C`?
Pf growth 48h: inactive; Shiga inhibitor: 32.2; HCV inh: inconclusive; HCMV inh: inactive; Cycloheximide cs: 37.7; Pf growth 96h: inactive

Results for CCCN(CC(=O)Nc1ccccc1OC)C(=O)c1ccc2[nH]c3c(c2c1)CC(C)CC3 (stereo unspecified) ?
Pf growth 48h: inconclusive; HCV inh: 7.9µM; HCMV inh: inactive; Pf growth 96h: inconclusive

Results for COC(=O)C1=C(C)NC(=O)/C1=C\N(C)C ?
Pf growth 48h: inactive; Shiga inhibitor: inactive; HCV inh: inactive; HCMV inh: inconclusive; Cycloheximide cs: inactive; Pf growth 96h: inactive

Results for CCOC(=O)C1CCCN(CCC(=O)Nc2cccc(C)c2)C1 (stereo unspecified) ?
Pf growth 48h: inactive; Shiga inhibitor: 82; HCV inh: inactive; HCMV inh: inactive; Cycloheximide cs: 49; Pf growth 96h: inactive

How did CN(C)c1ccc(C(=O)OCc2ccccc2)cc1 do in these assays?
Shiga inhibitor: inactive; HCV inh: inactive; HCMV inh: inactive; Cycloheximide cs: 35; Pf growth 96h: inactive

Results for Clc1ccc(-c2cn3ccccc3n2)cc1 ?
Pf growth 48h: inactive; Shiga inhibitor: 40; HCV inh: inactive; HCMV inh: inactive; Cycloheximide cs: 37; Pf growth 96h: inactive

How did O=C(CSc1nnc(-c2cccc(Cl)c2)o1)N1CCc2ccccc21 do in these assays?
HCMV inh: inactive

Results for Cc1cc(C)c(S(=O)(=O)NCCc2cc3cc(C)c(C)cc3[nH]c2=O)c(C)c1 ?
HCMV inh: inactive
